# High-throughput results deposited in PubChem BioAssay by National Center for Advancing Translational Sciences (NCATS).
# Only some compounds are listed: those with a hit (about 7.9% of all), similar ones and a draw of the others.
# KB-V1 MDR tox – KB-V1 MDR subline cytotoxicity. KB-V1 MDR cells viability, CellTiter-Glo, 72 h. Potency, µM (top dose mostly 46.1 µM), hits mostly cytotoxic. actives 3.4% (n = 400,000). AID 1347076; note: nearly all actives have a fitted effect of over 60% in size
#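 KB-V1, DMEM (no phenol red) + 10% FBS; cpd pin-transferred, titration series; 72 h, 37 degrees C; CellTiter-Glo, luminescence. Data normalized, curve-fit.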
# SW480 rereplic – induces DNA re-replication in SW480 colon adenocarcinoma cells; SW480 DNA re-replication, Hoechst DNA content imaging, 48 h; Potency, µM (titrated, usually from 46.1 µM), usual class: activators; actives 1.8% (n = 340,000); AID 624297; note: nearly all actives have a fitted effect of over 55% in size
#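 250 cells/well; 23 nL cpd via pin tool; 48 hr, 37 C, 5% CO2; Hoechst 40 min; imager read of total nuclear intensity, ex 405/em 500-530 nm.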
# HT1080-NT tox – kills 2HG-producing HT-1080-NT fibrosarcoma cells; HT-1080-NT fibrosarcoma viability, CellTiter-Glo ATP luminescence, 48 h; Potency, µM (titrated, usually from 46.1 µM), usual class: cytotoxic; actives 1.6% (n = 360,000);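 note: NT is the 2HG producing partner of a matched IDH1 knockdown line; nearly all actives have a fitted effect of over 55% in size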
#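 Luminescent CellTiter-Glo readout after 48 hours of compound exposure at 37 degrees C defined viability of HT-1080-NT cells. Activity was normalized to DMSO wells and cell-free media wells; concentration-response curves were fitted and assigned curve classes.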
# KB-3-1 cytotox – kills parental KB-3-1 adenocarcinoma cells; KB-3-1 viability, CellTiter-Glo ATP luminescence, 72 h; Potency, µM (doses to about 46.1 µM), most hits filed as cytotoxic; actives 1.4% (n = 400,000); AID 1347075; note: nearly all actives have a fitted effect of over 60% in size
#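 Viability of parental KB-3-1 cells, measured by CellTiter-Glo luminescence, followed a 72 h incubation at 37 °C with pinned compounds in phenol-red-free DMEM containing 10% FBS.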
# HT1080 IDH1KD tx – kills HT-1080 cells with IDH1 knockdown. Potency, µM (doses to about 46.1 µM), hits mostly cytotoxic. actives 2% (n = 360,000). AID 686971. HT-1080 IDH1 knockdown viability, ATP luminescence, 48 h
#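 Assay cells: HT-1080 with IDH1 knockdown, 750 per well, RPMI/5% FBS. Exposure: 48 h at 37 °C following 2 h pre-incubation. Read: CellTiter-Glo luminescence; fitted concentration-response, curve class assigned.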
# MCF10A rereplic – inducers of DNA re-replication in MCF 10A breast cells; MCF 10A DNA re-replication, Hoechst nuclear intensity, 48 h; actives 2.9% (n = 350,000); Potency, µM (highest dose often 46.1 µM), actives largely listed as activators; AID 624296; note: nearly all actives have a fitted effect of over 50% in size
# Hits are given with their value; i = inactive; ? = inconclusive; nt = no result shown; [ ] = another dose, or the depositor's remark. Calls come from the whole dose curve; as a rule, active = well fitted curve in the direction sought with a large enough effect; inconclusive = small, poorly fitted or top-dose-only effect, or another doubt; inactive = no such curve, though single readings can be large; an effect the other way counts as inactive or inconclusive.
SMILES,KB-V1 MDR tox,SW480 rereplic,HT1080-NT tox,KB-3-1 cytotox,HT1080 IDH1KD tx,MCF10A rereplic
Cc1ccc2[nH]c(-c3cccc(N)c3)cc2c1,i,i,i,i,i,i
COc1cc(C(O)c2nc(-c3cccc(C(C)C)c3)cs2)ccc1F (stereo not given),i,nt,?,i,?,nt
O=C1/C(=N\S(=O)(=O)c2cccs2)C([n+]2ccccc2)=C([O-])c2ccccc21,i,12µM,?,6.5µM,i,i
Clc1ccc2nc(N3CCNCC3)nc(-c3ccccc3)c2c1,18µM,11µM,i,?,i,?
COc1ccc(N(C(=O)CCl)C(C(=O)NCCc2ccccc2)c2cccs2)cc1 (stereo not given),18µM,3.3µM,2.1µM,7.3µM,1.6µM,?
COCCNS(=O)(=O)c1ccc(OCC(=O)N2CCc3ccccc3C2)c(Cl)c1,?,i,i,i,i,i
COc1cccc(C(=O)/C=C2\NCCc3cc(OC)c(OC)cc32)c1,i,i,i,i,i,?
CC1CCCC(NC(=O)Cn2cc3c(n2)CCCCC3)C1C (stereo not given),i,i,i,i,i,i
O=C(CCCO)NNc1c2ccccc2nc2ccccc12,i,?,i,i,i,i
O=C(Nc1cc([N+](=O)[O-])ccc1Cl)C(Sc1ccccc1)c1ccccc1 (stereo not given),15µM,i,i,i,i,i
O=C(NCCN1CCOCC1)c1cc(Sc2ccc(F)cc2F)nc2ccccc12,i,i,i,i,i,i
Cc1cc(C)c(C(=O)N2CCCC(CNC(=O)C3(c4ccc(Cl)cc4)CC3)C2)c(=O)[nH]1 (stereo not given),i,i,i,i,i,i
CN(C)c1ccc(/C=C/c2cc[n+](C)c3ccc4ccccc4c23)cc1,?,nt,nt,0.92µM,nt,nt
O[C@@H]1CN(CC2CCCCC2)[C@@H](c2ccccc2)C[C@H]1n1cc(-c2ccc(F)cc2)nn1,i,nt,?,16.4µM,?,nt
N#CC(C#N)=C1C=CC=CN1/C(=C\c1ccccc1)C(=O)c1cccs1,?,?,i,i,i,i
COc1ccc(S(=O)(=O)N(CC(=O)N2CCOCC2)Cc2ccccc2)cc1C,2.9µM,i,i,i,i,i
O=C(c1cnn(-c2ccc(F)cc2)c1-n1cccc1)N1CCN(c2ccccc2)CC1,23µM,nt,nt,?,nt,nt
COc1ccc(S(=O)(=O)N(C)C[C@H]2Oc3c(NC(=O)Nc4ccc(C(F)(F)F)cc4)cccc3C(=O)N([C@H](C)CO)C[C@@H]2C)cc1,?,i,?,?,21µM,?
COc1ccccc1N1CCc2c(C)nc3c(OC)cccc3c21,21µM,i,?,?,?,i
CC(=O)Nc1ccc(Oc2sc(C(=O)c3ccccc3)c(N)c2C#N)cc1,i,?,?,i,16µM,21µM
CCOc1ccc(Br)cc1C(=O)N/N=C/c1cccnc1,i,i,i,i,i,i
CC1(C)Cc2nc3sc4c(=O)n(CC(=O)NCc5ccco5)cnc4c3cc2CO1,i,16µM,?,?,10µM,9.2µM
CCCCNc1oc(-c2cccs2)nc1S(=O)(=O)c1ccccc1,14.6µM,?,i,?,?,?
Cc1nn(C)c(C)c1NC(=O)COc1ccc(Cl)cc1Br,nt,i,?,nt,i,16µM
CC(=O)N(Cc1ccc(F)cc1)C1=C(NCc2ccccc2)C(=O)c2ccccc2C1=O,i,?,4.5µM,?,5µM,?
CSc1ccccc1C(=O)NCc1cccnc1,i,i,i,i,i,i
CCSc1nnc(NC(=O)CSc2nccn2-c2cccc(C)c2)s1,16.4µM,i,i,i,i,i
O=C1[C@@H]2Cc3ccccc3CN2C(=O)N1c1cccc(F)c1,i,i,i,i,i,i
COCCNC(=O)/C(C#N)=C/c1cc(Br)c(O)c(OC)c1,i,i,i,i,i,i
COc1ccc(/C=C/c2nc(C#N)c(NCCN(C)C)o2)cc1OC,i,?,i,i,i,?
